From PubChem
Shown is part of a subset that was picked to be rich in hits.
GluA2 TARP mod = modulates AMPAR-stargazin complexes | HEK293 GluA2+stargazin, membrane potential dye (FDSS), glutamate EC50; hits were called plate by plate, in both directions | calls only at 30 µM | 40,000 tested, 3.5% active;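 active means any of four per-well response measures lying three or more SD from its plate-wide compound average, in either direction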
GIRK2 act = Activates human GIRK2-containing potassium channels; P48051; activation (% efficacy), % for hits at 37.5 µM; AID 1259324; HEK293 GIRK2/NPY4 cells, thallium flux fluorescence; 34,000 tested, under 10 active;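 active means primary screen hit, no activity in plain HEK293 cells, and in GIRK2-only cells above 5% efficacy rising with concentration; inactive means the rest, including fluorescent compounds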;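 further: efficacy is normalized control-subtracted fluorescence 15 s after thallium addition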
Target sequence (P48051 whole entry, looked up): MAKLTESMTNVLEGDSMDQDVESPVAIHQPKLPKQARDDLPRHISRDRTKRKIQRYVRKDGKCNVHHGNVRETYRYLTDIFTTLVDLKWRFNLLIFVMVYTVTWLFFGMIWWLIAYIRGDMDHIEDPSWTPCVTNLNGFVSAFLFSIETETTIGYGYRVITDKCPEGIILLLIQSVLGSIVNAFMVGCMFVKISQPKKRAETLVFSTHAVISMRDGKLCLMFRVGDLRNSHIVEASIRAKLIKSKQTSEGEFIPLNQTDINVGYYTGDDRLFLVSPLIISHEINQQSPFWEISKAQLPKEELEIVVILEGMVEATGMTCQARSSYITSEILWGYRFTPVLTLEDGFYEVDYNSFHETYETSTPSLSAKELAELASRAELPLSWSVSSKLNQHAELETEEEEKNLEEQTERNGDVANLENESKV
Starred values were filed as active, the others as inactive; i = inactive; · = no result given; + = active, no number.

SMILES | GluA2 TARP mod | GIRK2 act
COc1ccccc1CNC(=O)c1sccc1S(=O)(=O)N1CCN(c2ccccc2F)CC1 | · | i
CN(C)C(CNC(=O)c1c(F)cccc1F)c1cccc2ccccc12 (stereo not drawn) | + | ·
CCOc1ccc2ccccc2c1C(=O)NCC(C)(O)c1ccccc1 (stereo not drawn) | · | i
CN(C1CCCC1)S(=O)(=O)c1ccc(C(=O)Nc2nc3ccc(S(C)(=O)=O)cc3s2)cc1 | i | ·
O=C(NCCc1ccccc1)C1CCN(c2cc(Oc3ccccc3)ncn2)CC1 | i | i
CC1CS(=O)(=O)N(c2ccc(S(=O)(=O)N3CCN(c4ccccc4)CC3)cc2)C1=O (stereo not drawn) | i | i
Cc1ccc(-n2nc3c(c2NC(=O)C(=O)NCc2cccs2)CSC3)c(C)c1 | i | i
COc1cccc(C2C(=C(O)c3ccccc3)C(=O)C(=O)N2c2cc(C)on2)c1 (stereo not drawn) | · | i
CCc1nnc(NS(=O)(=O)c2ccc(NC(=O)c3ccc(Oc4ccccc4)cc3)cc2)s1 | i | ·
Cn1c(=O)c2c(SCC(=O)N3CCCCCC3)ccnc2n(C)c1=O | i | ·
COc1ccc(NC(=O)Cn2nc(SC)c(S(=O)(=O)c3ccc(OC)cc3)c2N)cc1 | i | ·
CC(=O)N1CCc2c(sc(NC(=O)c3cccc(F)c3)c2-c2nc3ccccc3s2)C1 | i | ·
CCOC(=O)CNC(=O)c1c(C(F)(F)F)nn(C(C)C)c1C | i | i
Cc1cccc(OCC(O)Cn2c(N3CCN(c4ccccc4)CC3)nc3c2c(=O)n(C)c(=O)n3C)c1 (stereo not drawn) | i | ·
COc1ccc(-n2nnc3c(N4CCN(C(=O)c5ccccc5SC)CC4)ncnc32)cc1 | + | ·
COc1ccc(N2CCn3c2nc2c3c(=O)n(CCN3CCOCC3)c(=O)n2C)c(OC)c1 | i | ·
COc1cc2cc(CNc3ccccc3)c(=O)n(CC(=O)Nc3ccc(C)c(Cl)c3)c2cc1OC | i | ·
COc1cccc(C(CNC(=O)c2cccc3ccccc23)N2CCOCC2)c1 (stereo not drawn) | + | ·
O=C(CC1COc2ccccc2O1)Nc1ccc(Br)cc1 (stereo not drawn) | i | ·
NC(=O)c1ccc(NC(=O)CCc2csc(NS(=O)(=O)c3ccccc3)n2)cc1 | + | i
COc1ccc(S(=O)(=O)Nc2ccc3c(c2)CCC(=O)N3)cc1 | i | ·
Cc1cccc(S(=O)(=O)NCCNc2ccc(Nc3ccncc3)nn2)c1 | i | i
Cc1cccc(-n2nc3c(c2NC(=O)C(=O)NCc2ccco2)CS(=O)(=O)C3)c1 | i | i
CN1C=CC=C/C1=C(/C#N)c1nc(-c2ccccc2)cs1 | + | i
O=C(CSCc1ccccc1)N1CCN(c2ncnc3c2nnn3-c2ccccc2)CC1 | i | ·
SMILES | GluA2 TARP mod | GIRK2 act
COc1ccc(CNC(=O)CN2C(=O)N(c3ccc(C)cc3C)S(=O)(=O)c3ccccc32)cc1 | i | i
COc1ccccc1-c1cnn2c(Nc3ccccc3)cc(C)nc12 | i | i
Cc1cc(N2CCN(C)CC2)nc(SCC2COc3ccccc3O2)n1 (stereo not drawn) | + | ·
CC(c1ccccc1)n1c(N2CCCC2)nc2c1c(=O)n(C)c(=O)n2C (stereo not drawn) | i | i
CC(C)c1ccc(S(=O)(=O)NCC2CCN(C3CCCC3)CC2)cc1 | + | ·
Cn1c(=O)c2c(nc3n2CC(c2ccc(F)cc2)=NN3CC(=O)O)n(C)c1=O | i | ·
CCN(CC)CCn1c(C)cn2c3c(=O)n(CCc4ccccc4)c(=O)n(C)c3nc12 | + | i
O=C(NCCc1ccccc1)C(=O)NCC1CCN(C(=O)COc2ccccc2)CC1 | + | i
CCNC(=O)C1CCN(c2cc(SCC(=O)Nc3ccc(Cl)cc3F)ncn2)CC1 | i | i
O=C(CCCS(=O)(=O)c1ccccc1)Nc1nc2ccc([N+](=O)[O-])cc2s1 | + | i
COc1ccc(C)cc1S(=O)(=O)Nc1ccc2c(c1)N(C(=O)C(C)(C)C)CC2 | i | i
O=C(CN1C(=O)c2ccccc2S1(=O)=O)Nc1cccc(Cl)c1 | i | i
Cc1cc(N2CCCCC2)nc(N2CCN(C(=O)Cc3ccccc3)CC2)n1 | + | i
CN(C)C(CNC(=O)C1CCCCC1)c1cccs1 (stereo not drawn) | i | i
NS(=O)(=O)c1ccc(CNC(=O)CCc2csc(NS(=O)(=O)c3ccccc3)n2)cc1 | i | i
Cc1cccc(C)c1N1CCN(C(=O)c2ccc3c(c2)OCO3)CC1 | + | ·
CC(C)N1CCc2c(sc(NC(=O)c3ccco3)c2-c2nc3ccccc3s2)C1 | + | ·
COc1ccc(S(=O)(=O)NCC2CCN(C3CCCC3)CC2)cc1 | i | i
CC1CC(C)CN(S(=O)(=O)c2ccc(C(=O)Nc3ccc4ncsc4c3)cc2)C1 (stereo not drawn) | + | i
CCSc1ccccc1C(=O)NC1CNC(=O)C1 (stereo not drawn) | i | ·
O=C(Cn1nc(-c2ccc3c(c2)OCO3)ccc1=O)NCc1ccco1 | i | i
CCN(C(=O)Cn1cnc2c(-c3ccccc3)csc2c1=O)c1ccccc1 | + | i
